# Laboratory results: article PMC12615815
# Key:
# Assay in all cases: cross-link between two proteins; cross-linking mass spectrometry
# [1] = target: Large ribosomal subunit protein bL25 (UniProt P68919)
# [2] = target: Large ribosomal subunit protein uL23 (UniProt P0ADZ0)
# [3] = target: Small ribosomal subunit protein bS1 (UniProt P0AG67)
# [4] = target: Small ribosomal subunit protein uS14 (UniProt P0AG59)
substance,measurement,setting,value
"Large ribosomal subunit protein uL16, P0ADY7",listed as a hit,[1],yes
"Large ribosomal subunit protein bL9, P0A7R1",listed as a hit,[1],yes
"Large ribosomal subunit protein uL29, P0A7M6",listed as a hit,[2],yes
"Small ribosomal subunit protein bS18, P0A7T7",listed as a hit,[3],yes
"Large ribosomal subunit protein bL31, P0A7M9",listed as a hit,[4],yes
"Small ribosomal subunit protein uS3, P0A7V3",listed as a hit,[4],yes
